# According to PubChem BioAssay AID927 (National Center for Advancing Translational Sciences (NCATS), 2007):
# The campaign covered roughly 60,000 compounds. About 65 (0.1%) were called active. The sample as a whole holds a higher share of actives than the screen did. Values without a mark were called inactive. The call rests on the fitted dose curve; in most records, active means well fitted inhibition curve with a large enough effect; inconclusive means small, poorly fitted or top-dose-only effect; inactive means no such curve, though single readings can be large or run the other way.
# Target: Ubiquitin carboxyl-terminal hydrolase 2 (Homo sapiens) (UniProt O75604)
# Assay: qHTS Assay for Inhibitors of Ubiquitin-specific Protease USP2a; further: nearly all actives have a fitted effect of over 60% in size
# Settings: USP2a enzymatic assay; Potency: qHTS inhibition; series mostly up to 38.3 µM; activity change, negative = inhibition: at the top concentration
# Text: NIH Molecular Libraries Screening Centers Network [MLSCN]
# NIH Chemical Genomics Center [NCGC]
# PI Name: Nicholson, Ben. Progenra Inc, Malvern, PA
# Homeostasis of cellular proteins is maintained through a combination of synthesis and degradation. The pathway that accounts for the majority of protein degradation is the ubiquitin-proteasomal pathway. Ubiquitin (Ub) is highly conserved in all cells and the generation of a multi-Ub chain typically targets proteins for degradation by the proteasome. However, ubiquitination is highly reversible and dynamic. Deubiquitination, the reverse process, is catalyzed through the action of enzymes referred to as isopeptidases or deubiquitinating enzymes (DUBs). This group of enzymes is collectively responsible for maintaining adequate pools of free ubiquitin and regulating the ubiquitination status of cellular proteins. The class of DUBs referred to as the ubiquitin-specific proteases (USP) family functions endoproteolytically to cleave Ub chains from a wide range of protein substrates. USP2a deubiquitinates fatty acid synthase (FASN) which has recently been identified as an emerging oncology target. To identify inhibitors of USP2a a cell-free assay was employed.
# The reporter enzyme chosen is phospholipase A2 (PLA2), which has an absolute requirement for a free amino terminus. Thus, fusion of a UBL to the N-terminus of PLA2 inactivates PLA2. When the UBL-PLA2 reporter enzyme is cleaved by USP2, the activated reporter can subsequently act on its substrate, which is the commercially available NBD C6-HPC (Invitrogen). Thus, this coupled assay gives a fluorescent read-out, which is generated through the cleavage of the PLA2 reporter enzyme. The assay, developed by Progenra, Inc. uses Ub-PLA2 and USP2a at near equal and low (nM) amounts and has been licensed for sale by LifeSensors, Inc. as the Ub-IsoPro1 kit.
# NCGC Assay Protocol Summary:
# The assay buffer, prepared fresh at the day of the assay, contains 20mM Tris-HCl pH 8.0, 2mM CaCl2, 2mM beta-Mercaptoethanol, 0.1% DMSO. 3ul of 40nM (20nM final) USP2 core, which is stored on ice, is dispensed into a medium-binding black solid Kalypsys 1,536 well plate using the Kalypsys dispenser. The assay plate is then pinned with 23nL compound with the Kalypsys pintool in columns 5-48. The controls are pinned as follows: column 1&2 two-fold dilutions of 2M NEM in duplicate; column 3 DMSO; column 4 2M NEM (final concentration 38.2mM). The assay plate is incubated at RT for 30min. Subsequently, 3uL of 40nM (20nM final) Ub-PLA2 and 40uM (20uM final) NBD C6-HPC (stored on ice and protected from light) were dispensed into the plate using the Kalypsys dispenser. Plates were read immediately (0 Hour) on an Envision (Perkin Elmer) plate reader using the following wavelengths Ex 460nm /Em 535nm. Then, the assay plates were incubated for 2.5 hours and read again on the Envision using the same settings
# Data were normalized to the to AC100 inhibition (NEM). Concentration-response curves were fitted to the normalized data and the concentration-response curves were then classified based on curve quality (r2), response magnitude and degree of measured activity. The time zero reading was used to flag fluorescence artifacts.
# Keywords: ubiquitination, deubiquitination, proteases, profluorescent, MLSMR, MLSCN, NIH Roadmap, qHTS, NCGC
# Potency means the concentration at half of the fitted maximal effect.
# Ubiquitin carboxyl-terminal hydrolase 2 (Homo sapiens), sequence (O75604 whole entry, looked up): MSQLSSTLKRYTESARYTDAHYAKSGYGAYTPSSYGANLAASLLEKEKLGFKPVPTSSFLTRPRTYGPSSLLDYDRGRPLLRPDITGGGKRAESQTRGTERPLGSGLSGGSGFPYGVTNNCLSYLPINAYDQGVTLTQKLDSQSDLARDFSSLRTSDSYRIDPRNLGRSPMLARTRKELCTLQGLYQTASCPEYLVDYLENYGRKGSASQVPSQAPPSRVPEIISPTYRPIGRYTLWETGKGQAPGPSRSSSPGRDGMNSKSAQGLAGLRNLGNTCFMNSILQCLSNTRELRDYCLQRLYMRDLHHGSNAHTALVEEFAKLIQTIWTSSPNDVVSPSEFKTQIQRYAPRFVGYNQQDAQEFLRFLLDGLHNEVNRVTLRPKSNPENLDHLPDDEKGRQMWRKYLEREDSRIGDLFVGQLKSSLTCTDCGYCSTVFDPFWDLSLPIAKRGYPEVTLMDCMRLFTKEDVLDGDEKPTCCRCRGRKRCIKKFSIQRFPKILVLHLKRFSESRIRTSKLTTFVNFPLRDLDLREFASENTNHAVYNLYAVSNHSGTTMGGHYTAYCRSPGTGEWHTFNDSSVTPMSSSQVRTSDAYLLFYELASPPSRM
SMILES,Potency,"activity change, negative = inhibition [%]"
COC1CC(OC2CC[C@@]3(C=O)C4CC[C@]5(C)C(C6=CC(=O)OC6)CC[C@@]5(O)C4CC[C@]3(O)C2)OC(C)C1O (stereo not given in full),,0.885
COc1cc2c(cc1OC)[C@@H]1C(=O)c3ccc(O)c(CC=C(C)C)c3OC1CO2 (stereo not given in full),,-10.3
COc1ccc(C2Oc3c(I)c(OC)cc(OC)c3CC2O)cc1OC (stereo not given),,2.52
Clc1ccc(C(c2ccc(Cl)cc2)n2cc[n+](C[C@@H](OCc3ccc(Cl)cc3Cl)c3ccc(Cl)cc3Cl)c2)cc1,25.1 µM (active),
C=CCSSCC=C,,-4.04
